Screens: PubChem BioAssay, National Center for Advancing Translational Sciences (NCATS)
Rab9 promoter act = activates the Rab9 promoter | Huh7 Rab9 promoter-luciferase reporter, luminescence, 24 h | Potency, µM (top dose mostly 9.22 µM), without a hit: at the top dose activation, negative = inhibition, hits mostly activators | 320,000 tested, 2.8% active | AID 485297; further: % of control where 0% means no effect; nearly all actives have a fitted effect of over 60% in size
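Steps: seed 1500 Huh7 Rab9-luc cells per well, rest 2 h at 37 °C; add compound in DMSO; incubate 24 h; add luciferase reagent, 10 min ambient; read luminescence.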
ELG1 repair inh = inhibitors of ELG1-dependent DNA repair in HEK293T cells. HEK293T ELG1-luciferase reporter, luminescence, 16 h; DNA damage induced by 5-fluorouridine. Potency, µM (doses to about 46.1 µM), inactives show top-dose activity change, negative = inhibition, most hits filed as inhibitors. 330,000 tested, 2.3% active; further: on the % scale 0 is the no-effect control and ±100 the full control effect; nearly all actives have a fitted effect of over 55% in size
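Step one: seed 2,000 cells per well. Step two: pin-transfer compound or DMSO alongside 5-fluorouridine. Step three: incubate 16 hr, 37 °C, 5% CO2. Step four: add ONE-Glo, wait 30 min, read luminescence.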
SMN2 splice up = increases expression of the SMN2 splice variant | 210,000 tested, 2.8% active | HEK293 SMN2-luciferase splicing reporter, luminescence, 30-36 h | AID 1458 | Potency, µM (highest dose often 46.1 µM), without a hit: top-dose activity change, positive = activation, usual class: activators; further: % of control where 0% means no effect; nearly all actives have a fitted effect of over 55% in size
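HEK293 cells carry an SMN2 […]–luciferase reporter in which exon 7 inclusion puts luciferase in frame. Cells were plated 10-12 h before compound addition, then incubated 30-36 h at 37C. ONE-Glo luminescence was read; sodium butyrate at 4.5 mM final served as control.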
FLuc counter = inhibits or activates purified firefly luciferase, miR-21 counter-screen | P08659 | purified FLuc, Km substrates, luminescence inhibition | Potency, µM (titrated, usually from 57.5 µM), inactives show at the top dose activity change, negative = inhibition, usual class: inhibitors | 360,000 tested, 6.9% active | AID 588342;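 further: plate controls were vehicle for no effect and reference inhibitor for full effect; nearly all actives have a fitted effect of over 55% in size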
Target sequence (P08659 whole entry, looked up): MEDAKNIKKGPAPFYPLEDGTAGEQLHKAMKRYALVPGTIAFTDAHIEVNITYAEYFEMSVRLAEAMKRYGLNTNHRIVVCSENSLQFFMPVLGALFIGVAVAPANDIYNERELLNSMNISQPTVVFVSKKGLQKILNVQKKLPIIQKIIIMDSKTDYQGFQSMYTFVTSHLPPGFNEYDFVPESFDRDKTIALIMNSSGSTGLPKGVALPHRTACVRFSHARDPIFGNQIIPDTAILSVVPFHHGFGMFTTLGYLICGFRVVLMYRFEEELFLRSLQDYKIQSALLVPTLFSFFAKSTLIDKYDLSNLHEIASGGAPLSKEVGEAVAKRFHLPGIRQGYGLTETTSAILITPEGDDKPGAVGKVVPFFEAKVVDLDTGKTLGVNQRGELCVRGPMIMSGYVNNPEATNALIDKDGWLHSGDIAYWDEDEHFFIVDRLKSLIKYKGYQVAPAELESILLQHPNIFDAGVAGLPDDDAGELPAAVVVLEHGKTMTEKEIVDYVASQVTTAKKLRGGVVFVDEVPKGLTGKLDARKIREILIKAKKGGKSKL
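Biochemical qHTS of compounds, final roughly 60 µM downward over six points, against 10 nM purified firefly luciferase using Km concentrations of substrates (10 uM D-luciferin, 10 uM ATP) in Tris acetate pH 7.5 buffer; luminescence output.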
NPC1 prom act = NPC1 promoter activation; 320,000 tested, 2.4% active; Huh7 NPC1 promoter luciferase reporter, 24 h; Potency, µM (top dose mostly 9.22 µM), for the others: top-dose activation, hits mostly activators; AID 485313; further: % of control where 0% means no effect; nearly all actives have a fitted effect of over 60% in size
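Compounds in DMSO were transferred onto Huh7 NPC1-luciferase reporter cells pre-incubated 2 h; after 24 h at 37 °C, Amplite reagent was dispensed and luminescence recorded 10 min later.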
ELG1 genotoxic = genotoxicity induction in ELG1-luciferase HEK293T cells | Potency, µM (doses to about 46 µM), inactives show top-dose activity change, positive = activation, hits mostly activators | HEK293T ELG1-luciferase reporter, luminescence, 16 h | AID 504466 | 330,000 tested, 1.3% active; further: % of control where 0% means no effect; nearly all actives have a fitted effect of over 60% in size
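Quantitative HTS format in 1536-well plates. HEK293T ELG1-luciferase reporter cells receive test compound and are incubated 16 hr at 37 °C, 5% CO2; ONE-Glo added, 30 min room temperature, then luminescence read.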
Starred values were filed as active, the others as inactive; ? = inconclusive; · = no result given. This is a sample that favours compounds with a hit; in the whole collection about 9.2% have one here. The call rests on the fitted dose curve; in most records, active means well fitted curve in the direction sought with a large enough effect; inconclusive means small, poorly fitted or top-dose-only effect, or another doubt; inactive means no such curve, though single readings can be large; an effect the other way counts as inactive or inconclusive. Potency means the concentration at half of the fitted maximal effect.

SMILES	Rab9 promoter act	ELG1 repair inh	SMN2 splice up	FLuc counter	NPC1 prom act	ELG1 genotoxic
COc1ccccc1C(N)=S	-2.7%	0.4%	6.4%	-0.3%	-0.2%	0.7%
Cc1cc2nc(CSc3ccc(Cl)cc3)cc(=O)n2[nH]1	-3.2%	?	11.8%	16.9µM*	-2.0%	-5.7%
CCc1ccc(S(=O)(=O)Nc2ccc(-c3ccc4nnc(C)n4n3)cc2)s1	-3.3%	?	·	17.5%	-4.4%	23.1µM*
COc1ccc(/C=C/C(=O)Nc2nc(C)c(C(=O)N(C)C)s2)cc1OC	5.0%	7.0%	1.0%	-3.0%	1.9%	6.7%
CCN(CC)c1ccc(/C=N/NC(=O)c2ccco2)cc1	?	?	1.58µM*	1.51µM*	?	5.8µM*
Cc1cc(NC(=O)CSc2ccc(-c3ccc4c(c3)OCO4)nn2)no1	23.5%	?	14.5%	12µM*	21.0%	?
CC(Sc1cnccn1)C(=O)O (centres undefined)	-1.9%	?	6.4%	-1.5%	-1.8%	4.1%
COc1ccc(Cc2nc(-c3cccs3)no2)cc1	?	?	?	15.1µM*	?	?
CCCCSc1nnc(-c2c[nH]c3ccccc23)n1C	?	?	-8.9%	15.1µM*	?	?
CCN1CCN(/C=N/c2nc3c(s2)CCCC3)CC1	?	?	-4.5%	1.35µM*	?	0.92µM*
COc1ccc(OCCSc2nnnn2C2CCCCC2)cc1	18.9%	24.4%	18.0%	?	0.7%	18.7%
O=C(NCc1ccco1)c1ccc(-c2ccc(Cl)cc2)o1	25.1%	?	-10.3%	15.1µM*	18.4%	2.9%
Cc1ccc(C(=O)Cc2nc3ccccc3[nH]2)cc1	4.47µM*	?	·	6.01µM*	2µM*	3.55µM*
CC(C)OC(=O)c1cccnc1SCC(=O)Nc1ccc(C(F)(F)F)cc1Cl	·	·	·	0.9%	·	·
O=C(Nc1cc(C(F)(F)F)ccc1Cl)c1cc(-c2cccs2)nc2ccccc12	·	·	-2.9%	4.6%	·	·
Cc1cc(C(=O)Cn2nc(C(=O)O)c3ccccc3c2=O)c(C)n1-c1ccccc1	?	?	-7.4%	0.953µM*	19.0%	?
C=CCn1c(SCC(N)=O)nnc1-c1ccccc1O	10.7%	-6.6%	·	-1.1%	-1.1%	-5.8%
Cc1ccc(OCc2cc(C(=O)N3CCN(c4ccccc4)CC3)no2)cc1C	2µM*	?	·	6.01µM*	2.51µM*	3.66µM*
O=C(COC(=O)c1ccc(O)cc1)NC1CCCCCC1	-0.9%	?	·	·	-4.7%	-1.4%
O=C(COc1ccccc1Cl)Nc1ccc(CN2CCCCC2)cc1	-5.0%	-6.2%	4.1%	4.4%	-2.5%	-6.8%
CC(C)n1c(SCC(=O)Nc2ccc(F)cc2)nc2c(oc3ccccc32)c1=O	·	·	3.4%	4.6%	·	·
Cc1cccc(NC(=O)c2ccc(N(C)C3CCCCC3)c([N+](=O)[O-])c2)n1	19.8%	?	3.9%	10.7µM*	25.5%	-16.1%
O=C(CSc1nnc(NC(=O)c2ccco2)s1)Nc1ccc2c(c1)OCCO2	0.4%	0.0%	6.0%	13.5µM*	8.9%	13.0%
CC(=O)CSc1nnc2c3ccccc3nc(C(C)(C)C)n12	-5.1%	2.1%	?	0.2%	0.3%	?
Cc1sc2nc(CSc3ccccc3)nc(N3CCC(C(N)=O)CC3)c2c1C	-0.6%	?	11.0%	-11.2%	-3.5%	-9.5%
O=C(c1ccc2c(c1)N(Cc1ccc(F)cc1)CCS2)N1CCN(c2ccccc2)CC1	·	·	-17.7%	-9.3%	·	·
Cc1ccc(S(=O)(=O)Nc2cc3c(C(=O)OCc4ccccc4)c(C)oc3c3ccccc23)cc1	·	·	13.2%	-5.9%	·	·
CCCC(=O)Nc1cccc(-c2nc3cc(C)c(C)cc3o2)c1	3.98µM*	?	?	0.601µM*	2.24µM*	?
